From PubChem BioAssay
Several values for one entry are separate records, joined by “and”; a condition that tells them apart may be missing. Equal values may be shown once. For some assays here: Potency and affinity values are given separately. Where a structure was tested more than once in an assay, its records may differ in their call. Activity calls are given as the source filed them. A call without a number means that no potency is given here. Unless noted, how the calls were made is not given here.

Tests used:
[1] = antimalarial activity against Dd2 strain (AID 2302;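 active means growth inhibition above 50% at the single 2 µM test dose, taken to imply half-maximal potency below 2 µM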); settings: P. falciparum Dd2 in RBCs, LDH growth readout, 72 h; at 2 µM; stronger effect = higher value
[2] = HepG2 cytotoxicity, primary screen, cytotoxicity control for P. falciparum antimalarial project, cell-based, ATP luminescence (AID 2303;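 active means inhibition above 50%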); settings: HepG2 viability, 24-48 h, at 10 µM, stronger effect = higher value
[3] = molecular target: L-lactate dehydrogenase (Plasmodium falciparum (isolate CDC / Honduras)) (UniProt Q27743); assay: PfLDH activity inhibition – cell lysate, 3D7 strain, counter-screen for P. falciparum growth inhibition project (AID 2304); settings: P. falciparum 3D7 crude extract, LDH APAD/NBT absorbance; at 2 µM; stronger effect = higher value
[4] = inhibition of 3D7 malaria parasite growth – strain 3D7 (AID 2306); settings: P. falciparum 3D7 erythrocytic growth, LDH absorbance, 72 h; at 2 µM; stronger effect = higher value
[5] = molecular target: Calcium-dependent protein kinase 1 (Plasmodium falciparum (isolate 3D7)) (UniProt P62344); assay: PfCDPK1 kinase inhibitors, biochemical, TCAMS library (AID 1159585; cut-off not given, nearly all actives have IC50 up to about 0.98 µM;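 further: inhibitors leave more ATP so luminescence rises with inhibition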); settings: recombinant PfCDPK1, Kinase-Glo ATP depletion luminescence
[6] = molecular target: Plasmodium falciparum protein kinase 6 (PK6, PF3D7_1337100) (UniProt Q8IDW1); assay: PfPK6 kinase inhibitors, biochemical, TCAMS library (AID 1159586); settings: recombinant PfPK6, Kinase-Glo ATP depletion luminescence
[7] = molecular target: Protein kinase 7 (PK7), Plasmodium falciparum 3D7 (PF3D7_0213400) (UniProt Q7YTF7); assay: inhibition of Plasmodium PK7 catalytic activity – biochemical, TCAMS antimalarial set, Kinase-Glo luminescence (AID 1159587); settings: recombinant PfPK7, Kinase-Glo ATP depletion luminescence
[8] = molecular target: Calcium-dependent protein kinase 4 (Plasmodium falciparum (isolate 3D7)) (UniProt Q8IBS5); assay: PfCDPK4 kinase inhibitors, biochemical, TCAMS library (AID 1159588; cut-off not given, nearly all actives have IC50 up to about 0.91 µM); settings: recombinant PfCDPK4, Kinase-Glo ATP depletion luminescence
Sequence of Calcium-dependent protein kinase 4 (Plasmodium falciparum (isolate 3D7)) (Q8IBS5 whole entry, looked up): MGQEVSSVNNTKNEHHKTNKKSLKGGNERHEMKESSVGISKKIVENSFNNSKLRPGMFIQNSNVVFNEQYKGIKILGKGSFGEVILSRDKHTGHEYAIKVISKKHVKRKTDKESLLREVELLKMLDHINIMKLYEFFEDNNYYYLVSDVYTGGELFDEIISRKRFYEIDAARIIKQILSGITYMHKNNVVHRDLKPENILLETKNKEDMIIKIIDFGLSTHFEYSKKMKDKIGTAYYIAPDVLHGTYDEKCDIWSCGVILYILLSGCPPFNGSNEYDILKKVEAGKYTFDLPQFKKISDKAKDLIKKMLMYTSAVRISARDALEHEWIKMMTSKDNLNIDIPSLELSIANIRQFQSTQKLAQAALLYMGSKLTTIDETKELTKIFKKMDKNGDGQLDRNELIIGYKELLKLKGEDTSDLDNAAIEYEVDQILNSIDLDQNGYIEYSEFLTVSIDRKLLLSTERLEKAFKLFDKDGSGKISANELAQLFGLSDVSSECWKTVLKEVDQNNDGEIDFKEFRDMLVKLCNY

Sequence of Calcium-dependent protein kinase 1 (Plasmodium falciparum (isolate 3D7)) (P62344 whole entry, looked up): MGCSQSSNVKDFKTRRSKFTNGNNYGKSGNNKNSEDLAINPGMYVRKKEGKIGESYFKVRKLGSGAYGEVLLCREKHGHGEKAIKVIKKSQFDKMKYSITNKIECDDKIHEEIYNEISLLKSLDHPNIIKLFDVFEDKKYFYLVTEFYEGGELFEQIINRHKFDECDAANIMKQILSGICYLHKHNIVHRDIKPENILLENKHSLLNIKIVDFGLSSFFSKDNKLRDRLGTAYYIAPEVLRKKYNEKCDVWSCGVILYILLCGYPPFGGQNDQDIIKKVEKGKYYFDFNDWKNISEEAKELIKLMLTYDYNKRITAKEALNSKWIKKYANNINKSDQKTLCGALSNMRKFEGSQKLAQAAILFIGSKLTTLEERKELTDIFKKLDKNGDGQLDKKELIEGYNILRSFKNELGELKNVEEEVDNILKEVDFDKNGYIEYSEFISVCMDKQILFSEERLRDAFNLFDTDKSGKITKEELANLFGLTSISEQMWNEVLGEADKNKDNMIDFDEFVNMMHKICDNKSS
Sequence of L-lactate dehydrogenase (Plasmodium falciparum (isolate CDC / Honduras)) (Q27743 whole entry, looked up): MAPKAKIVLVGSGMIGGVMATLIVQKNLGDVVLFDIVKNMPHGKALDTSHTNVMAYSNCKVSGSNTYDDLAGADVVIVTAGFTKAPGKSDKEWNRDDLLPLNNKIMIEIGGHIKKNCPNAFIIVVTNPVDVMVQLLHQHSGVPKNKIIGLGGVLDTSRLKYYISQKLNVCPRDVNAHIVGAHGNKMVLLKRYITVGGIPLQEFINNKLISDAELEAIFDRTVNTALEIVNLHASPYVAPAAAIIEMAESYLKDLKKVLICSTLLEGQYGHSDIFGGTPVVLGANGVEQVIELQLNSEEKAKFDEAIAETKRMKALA
Sequence of Protein kinase 7 (PK7), Plasmodium falciparum 3D7 (PF3D7_0213400) (Q7YTF7 1-343): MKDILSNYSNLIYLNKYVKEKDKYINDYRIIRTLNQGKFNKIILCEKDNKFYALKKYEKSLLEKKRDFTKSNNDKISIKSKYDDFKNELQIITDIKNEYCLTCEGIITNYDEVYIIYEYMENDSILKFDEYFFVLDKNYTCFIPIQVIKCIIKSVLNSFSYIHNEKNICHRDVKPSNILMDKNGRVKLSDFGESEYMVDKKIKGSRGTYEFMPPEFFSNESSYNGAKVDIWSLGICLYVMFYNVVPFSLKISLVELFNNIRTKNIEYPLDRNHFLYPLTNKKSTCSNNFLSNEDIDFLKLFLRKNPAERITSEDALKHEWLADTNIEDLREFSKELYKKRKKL
Sequence of Plasmodium falciparum protein kinase 6 (PK6, PF3D7_1337100) (Q8IDW1 1-305): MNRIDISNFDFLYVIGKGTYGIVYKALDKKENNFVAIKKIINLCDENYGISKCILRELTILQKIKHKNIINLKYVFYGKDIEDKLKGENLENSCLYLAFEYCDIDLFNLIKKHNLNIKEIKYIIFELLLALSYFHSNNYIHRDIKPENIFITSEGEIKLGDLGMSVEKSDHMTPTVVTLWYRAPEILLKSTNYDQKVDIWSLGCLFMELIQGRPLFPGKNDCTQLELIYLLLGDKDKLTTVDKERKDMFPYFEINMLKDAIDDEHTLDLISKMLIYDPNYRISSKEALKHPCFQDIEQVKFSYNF

Compound | growth inhibition [1] | inhibition [2] | inhibition [3] | growth inhibition [4] | outcome [5] | outcome [6] | outcome [7] | outcome [8]
CCCc1c(C(=O)NC2CCC(CN3CCC(c4c[nH]c5ccccc45)CC3)CC2)cnn1-c1ccc(Cl)cc1 (stereo unspecified) | 37% (inactive) | 53% (active) | 1% (inactive) | 90% (active) | inactive | inactive | inactive | inactive
CC[C@H]1CN2CC[C@H]1C[C@H]2[C@H](O)c1cc(-c2ccc(OC(F)(F)F)cc2)nc2ccc(OC)cc12 | 99% (active) | 24% (inactive) | 0% (inactive) | 98% (active) | inactive | inactive | inactive | inactive
Fc1ccc(N(c2nc(-c3cc(F)cc(C(F)(F)F)c3)cs2)C2CCNCC2)cc1 | 10% (inactive) | 35% (inactive) | -3% (inactive) | 95% (active) | inactive | inactive | inactive | inactive
O=C(C=Cc1cc([N+](=O)[O-])ccc1Cl)NC1CCC(CN2CCC(c3c[nH]c4ccccc34)CC2)CC1 (stereo unspecified) | 94% (active) | 21% (inactive) | 1% (inactive) | 102% (active) | inactive | inactive | inactive | inactive
CC(Cc1ccc(OCc2ccccc2)cc1)NCC(O)c1cccc(Cl)c1 (stereo unspecified) | 99% (active) | 50% (active) | 5% (inactive) | 99% (active) | inactive | inactive | inactive | inactive
O=C(Nc1ccccc1Cl)NC1CCC(CN2CCC(c3c[nH]c4ccccc34)CC2)CC1 (stereo unspecified) | 31% (inactive) and 34% (inactive) | 32% (inactive) and 37% (inactive) | 0% (inactive) and -2% (inactive) | 98% (active) and 101% (active) | inactive | inactive | inactive | inactive
Cc1cccc(C(=O)Nc2ccnc(N(C)C3CCN(CC(C)C)CC3)c2)c1 | 6% (inactive) | 10% (inactive) | -2% (inactive) | 95% (active) | inactive | inactive | inactive | inactive
CC[C@H]1CN2CC[C@H]1C[C@H]2[C@H](O)c1cc(-c2ccccc2C(F)(F)F)nc2ccc(OC)cc12 | 99% (active) | -4% (inactive) | -5% (inactive) | 98% (active) | inactive | inactive | inactive | inactive
CCN1CC[C@]2(c3cccc(OC)c3)Cc3nc4ccccc4c(-c4ccccc4)c3C[C@H]2C1 | 98% (active) | 0% (inactive) | -4% (inactive) | 99% (active) | inactive | inactive | inactive | inactive
CCCc1cc(O)c2c3c(c(=O)oc2c1)CN(C)CC3 | 50% (active) | 12% (inactive) | 0% (inactive) | 98% (active) | inactive | inactive | inactive | inactive
CN1CCC(COC(=O)C(O)(c2ccccc2)c2ccccc2)C1 (stereo unspecified) | 4% (inactive) | 0% (inactive) | -4% (inactive) | 98% (active) | inactive | inactive | inactive | inactive
Cc1ccc(C)c(N2CCN(Cc3ccccc3O)CC2)c1 | 90% (active) | 11% (inactive) | 5% (inactive) | 100% (active) | inactive | inactive | inactive | inactive
O=C(/C=C/c1ccc(Cl)c(Cl)c1)NCC1CCC(CN2CCC(c3c[nH]c4ccccc34)CC2)CC1 (stereo unspecified) | 93% (active) | 54% (active) | 4% (inactive) | 102% (active) | inactive | inactive | inactive | inactive
CC[C@H]1CN2CC[C@@H]1C[C@H]2[C@H](O)c1cc(-c2cc(Cl)cc(Cl)c2)nc2ccc(OC)cc12 | 97% (active) | 0% (inactive) | -1% (inactive) | 99% (active) | inactive | inactive | inactive | inactive
FC(F)(F)c1cccc(N2CCC(CN3CCC(c4c[nH]c5ccccc45)CC3)CC2)n1 | 10% (inactive) | 41% (inactive) | -3% (inactive) | 84% (active) | inactive | inactive | inactive | inactive
O=C(/C=C/c1ccc(Cl)c(Cl)c1)NCCCCCN1[C@@H]2CC[C@H]1CC(c1c[nH]c3ccc(O)cc13)C2 (stereo partly specified) | -1% (inactive) and 20% (inactive) | 26% (inactive) and 9% (inactive) | 2% (inactive) and -6% (inactive) | 100% (active) and 91% (active) | inactive | inactive | inactive | inactive
O=C1COc2ccccc2N1CCN1CCC(NCc2ccc(-c3cccs3)cc2)CC1 | 18% (inactive) | 37% (inactive) | -4% (inactive) | 87% (active) | inactive | inactive | inactive | inactive
CC(=O)N(Cc1cccc(-c2cccc(CNCc3ccc4c(c3)OCO4)c2)c1)C1CCN(Cc2ccccc2)CC1 | 21% (inactive) | 16% (inactive) | -5% (inactive) | 95% (active) | inactive | inactive | inactive | inactive
COc1ccc(C=CC(=O)NC2CCC(CN3CCC(c4c[nH]c5ccccc45)CC3)CC2)cc1OC (stereo unspecified) | 85% (active) and 72% (active) | 15% (inactive) and 14% (inactive) | 1% (inactive) and -1% (inactive) | 100% (active) and 101% (active) | inactive | inactive | inactive | inactive

Compound | growth inhibition [1] | inhibition [2] | inhibition [3] | growth inhibition [4] | outcome [5] | outcome [6] | outcome [7] | outcome [8]
C=C[C@H]1CN2CC[C@H]1C[C@H]2[C@H](O)c1cc(/C=C/c2ccc(F)cc2)nc2ccc(OC)cc12 | 99% (active) | 25% (inactive) | 4% (inactive) | 99% (active) | inactive | inactive | inactive | inactive
O=C(/C=C/c1ccc(Cl)c(Cl)c1)Nc1cccc(CN2CCC(c3c[nH]c4ccccc34)CC2)c1 | 91% (active) | 15% (inactive) | 0% (inactive) | 99% (active) | inactive | inactive | inactive | inactive
COc1ccc(N(c2nc(-c3cc(Cl)ccc3Cl)cs2)C2CCNCC2)cc1 | 4% (inactive) | 17% (inactive) | -2% (inactive) | 91% (active) | inactive | inactive | inactive | inactive
Cc1cc(C2CCCCN2C)ccc1-c1ccc(C(=O)N2CCc3cc4c(cc32)C2(CCN(C)CC2)CO4)cc1 (stereo unspecified) | 94% (active) | 37% (inactive) | 1% (inactive) | 95% (active) | inactive | inactive | inactive | inactive
Cc1ccc2[nH]cc(C3CCN(CC4CCC(NC(=O)/C=C/c5ccc(Cl)c(Cl)c5)CC4)CC3)c2c1 (stereo unspecified) | 46% (inactive) and 86% (active) | 29% (inactive) and 37% (inactive) | -10% (inactive) and 0% (inactive) | 101% (active) and 94% (active) | inactive | inactive | inactive | inactive
S=C(NCCc1ccc(Cl)cc1)NC1CCC(CN2CCC(c3c[nH]c4ccccc34)CC2)CC1 (stereo unspecified) | 34% (inactive) and 84% (active) | 37% (inactive) and 42% (inactive) | -2% (inactive) and -8% (inactive) | 100% (active) and 101% (active) | inactive | inactive | inactive | inactive
CC(Cc1ccc(OCCCCOc2ccccc2)cc1)NCCCn1ccnc1 (stereo unspecified) | 101% (active) | 100% (active) | 0% (inactive) | 101% (active) | inactive | inactive | inactive | inactive
CC(=O)C1(c2ccccc2)CCN(CCC2(c3ccc(Cl)c(Cl)c3)CN(C(=O)Nc3cc(F)cc(F)c3)CCO2)CC1 (stereo unspecified) | 20% (inactive) | 2% (inactive) | -1% (inactive) | 86% (active) | inactive | inactive | inactive | inactive
Fc1ccc2[nH]cc(CCN3CCC(CNCc4ccccc4)CC3)c2c1 | 94% (active) | 67% (active) | 4% (inactive) | 100% (active) | inactive | inactive | inactive | inactive
CN(c1cc(NC(=O)c2ccc(F)cc2)ccn1)C1CCN(Cc2cccc(O)c2)CC1 | 82% (active) | 3% (inactive) | 2% (inactive) | 100% (active) | inactive | inactive | inactive | inactive
OC(CNC12CC3CC(CC(C3)C1)C2)c1cccc(C(F)(F)F)c1 (stereo unspecified) | 98% (active) | 16% (inactive) | -3% (inactive) | 97% (active) | inactive | inactive | inactive | inactive
COC(=O)CN(C(=O)/C=C/c1ccc(Cl)c(Cl)c1)C1CCC(CN2CCC(c3c[nH]c4ccccc34)CC2)CC1 (stereo unspecified) | 69% (active) | 31% (inactive) | -1% (inactive) | 100% (active) | inactive | inactive | inactive | inactive
O=C(CCC(=O)c1ccc2c3c(cccc13)CC2)NC1CCC(CN2CCC(c3c[nH]c4ccccc34)CC2)CC1 (stereo unspecified) | 13% (inactive) | 34% (inactive) | -1% (inactive) | 96% (active) | inactive | inactive | inactive | inactive
CN(C)c1cccc(CCNCCc2c[nH]c3ccc(Cl)cc23)c1 | 75% (active) | 19% (inactive) | -6% (inactive) | 94% (active) | inactive | inactive | inactive | inactive
Cc1[nH]c2ccccc2c1C1CCN(CC2CCC(NC(=O)/C=C/c3ccc(Cl)c(Cl)c3)CC2)CC1 (stereo unspecified) | 93% (active) | 15% (inactive) | 1% (inactive) | 101% (active) | inactive | inactive | inactive | inactive
COc1cc(C=CC(=O)N2CCC(CN3CCC(c4c[nH]c5ccccc45)CC3)CC2)cc(OC)c1 | 8% (inactive) | 19% (inactive) | 4% (inactive) | 95% (active) | inactive | inactive | inactive | inactive
CCC(C)CN1CCC(N(C)c2cc(NC(=O)c3cccc(C)c3)ccn2)CC1 (stereo unspecified) | 14% (inactive) | 1% (inactive) | 1% (inactive) | 93% (active) | inactive | inactive | inactive | inactive
CN1CC=C(c2c[nH]c3ccc(-c4ccccc4)cc23)CC1 | 60% (active) | 14% (inactive) | -1% (inactive) | 93% (active) | inactive | inactive | inactive | inactive
